HPGD block – inhibitors of human 15-hydroxyprostaglandin dehydrogenase (HPGD); 150,000 tested, 4.3% active; Potency, µM, for the others: at the top dose activity change, negative = inhibition, actives largely listed as inhibitors; purified HPGD, NADH fluorescence kinetic, PGE2 substrate; further: potency means the concentration at half of the fitted maximal effect
Target sequence (P15428 whole entry, looked up): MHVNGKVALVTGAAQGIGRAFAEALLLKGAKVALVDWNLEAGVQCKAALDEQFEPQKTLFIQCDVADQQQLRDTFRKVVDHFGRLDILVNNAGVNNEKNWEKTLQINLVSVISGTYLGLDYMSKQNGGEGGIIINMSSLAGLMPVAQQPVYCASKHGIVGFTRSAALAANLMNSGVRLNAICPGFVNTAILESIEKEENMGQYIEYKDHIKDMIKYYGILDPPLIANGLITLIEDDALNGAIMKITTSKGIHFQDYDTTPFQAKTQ
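NADH formation kinetics: reaction with 30 uM PGE2 and 1 mM NAD+ (final), 20 nM enzyme, Tris-HCl pH 8 with Tween 20, after 15 min compound preincubation at room temperature. Fluorescence change, last versus first of five reads.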
KDM4E inh – blocks human JMJD2E demethylase activity. AID 2147. 230,000 tested, 1.6% active. B2RXH2. Potency, µM (titrated, usually from 57.1 µM), without a hit: at the top dose activity change, negative = inhibition, hits mostly inhibitors. JMJD2E catalytic domain, FDH-coupled NADH fluorescence (FDH is formaldehyde dehydrogenase);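 further: potency means the concentration at half of the fitted maximal effect; 0% = wells with enzyme and -100% = buffer wells without enzyme; nearly all actives have a fitted effect of over 50% in size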
Target sequence (B2RXH2 1-337 limits assumed): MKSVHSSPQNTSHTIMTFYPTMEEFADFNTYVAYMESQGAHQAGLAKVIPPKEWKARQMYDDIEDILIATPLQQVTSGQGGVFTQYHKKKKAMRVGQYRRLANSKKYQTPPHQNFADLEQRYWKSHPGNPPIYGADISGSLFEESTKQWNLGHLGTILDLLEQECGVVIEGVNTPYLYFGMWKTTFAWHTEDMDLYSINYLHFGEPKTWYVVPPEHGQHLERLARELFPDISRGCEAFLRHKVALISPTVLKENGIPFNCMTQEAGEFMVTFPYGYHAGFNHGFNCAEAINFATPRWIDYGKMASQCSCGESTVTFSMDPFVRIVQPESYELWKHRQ
ALDH1A1 block – ALDH1A1 (human) enzyme inhibition; Potency, µM (top dose mostly 75.3 µM), for the others: at the highest dose activity, negative = inhibition, most hits filed as inhibitors; 220,000 tested, 7.3% active; AID 1030; P00352; Purified ALDH1A1, NADH fluorescence, propionaldehyde substrate;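 further: potency means the concentration at half of the fitted maximal effect; plate controls were no enzyme wells and a reference inhibitor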
PNC inhibitor – blocks assembly of the perinucleolar compartment. PC3M PTB-GFP, PNC prevalence imaging, 16 h; stronger effect = lower value. activity change (PNC), negative = inhibition, % at 10 µM. 140,000 tested, 3.1% active. AID 2417;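 active means readout at or below -70, meaning at least 70% loss of cells showing the perinucleolar compartment, a nuclear body marking cancer cells; inconclusive means readout between -30 and a set limit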;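 further: plate controls were DMSO wells for no effect and camptothecin positive control wells for full effect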
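Compounds are pinned in duplicate onto adhered PC3M cells stably expressing GFP-tagged PTB and incubated 16 h at 37 C. Cells are then fixed, nuclei stained with Hoechst, and PNC-positive cells counted.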
Active calls of the source: *; ? = inconclusive; . = not tested or not shown; ! = repeats disagree; [ ] = dose if it differs, or a comment. Most compounds without a hit are left out; they make up all but 11% or so of the library. Unless noted, the call rests on the fitted dose curve; in most records, active means well fitted inhibition curve with a large enough effect (not every such curve was filed as active); inconclusive means small, poorly fitted or top-dose-only effect, or another doubt; inactive means no such curve, though single readings can be large or run the other way. Unless noted, on the % scale 0 is the no-effect control and ±100 the full control effect.

SMILES	HPGD block	KDM4E inh	ALDH1A1 block	PNC inhibitor
Cc1ccc(CNC(=O)COC(=O)CCCOc2ccc(Cl)cc2Cl)cc1	15.8µM*	2.3%	11.4%	45.0
O=C(NC(=S)NNS(=O)(=O)c1ccccc1)c1ccccc1[N+](=O)[O-]	20µM*	4.7%	27.9%	13.3
O=C(CC12CC3CC(CC(C3)C1)C2)NC(=S)N1CCCCC1	?	?	20µM*	19.0
CCn1c(SCC(=O)N/N=C/C=C/c2ccco2)nnc1-c1ccc(OC)cc1	31.6µM*	-5.1%	-2.1%	?
O=C(NC(=S)N1CCCc2ccccc21)c1ccc(Br)cc1	.	-0.7%	?	?
CN1CCc2c(sc3c2c(=O)n(-c2ccccc2)c2nnc(SCc4ccccc4)n32)C1	?	?	25.1µM*	7.3
O=C(CSCc1cccc(Cl)c1)Nc1ccccc1-c1ccccc1	2.7%	-9.0%	?	7.0
O=C(N=Nc1c(O)n(Cc2ccccc2)c2ccccc12)c1cc2ccccc2cc1O	-17.5%	-0.7%	18.0%	3.1
CCN(CC)c1ccc(/C=N/n2c(C)cc(C)cc2=O)cc1	?	?	7.94µM*	-123.3*
O=C(CSc1nc2ccccc2n1CC(=O)N1CCCC1)N1CCN(C(=O)c2ccco2)CC1	-2.3%	2.4%	-0.9%	-2.3
CCOC(=O)C(=O)Nc1nnc(CCc2ccccc2)s1	-8.2%	6.4%	-3.2%	-100.0*
COC(=O)C1=C(C(=O)OC)[C@@H]2N(C)c3ccccc3[C@@]23C[C@@H](CO)N(C(=O)c2ccco2)C3=N1	5.3%	1.9%[11.4 µM]	-1.9%[13.5 µM]	.
COc1cc(C(C)=O)ccc1Oc1ncnc2c1cnn2-c1cccc(Cl)c1	-24.8%	-0.4%	9.5%	9.1
O=C(O)/C=C\C(=O)Nc1ccc(N2CCN(c3ccc(Cl)c(Cl)c3)CC2)cc1	.	?	6.31µM*	.
C#CCN1C(=O)C(O)(CC(=O)c2ccc(OC)c(OC)c2)c2ccccc21 (centres undefined)	-15.1%	-7.6%	0.355µM*	?
Cc1cccc(-n2c(Cn3nc(C)c([N+](=O)[O-])c3C)n[nH]c2=S)c1	-25.1%	-3.8%	25.1µM*	18.6
COc1cc([C@H]2[C@@H]3CCCC[C@]3(O)CCN2CC(=O)Nc2ccc(C)cc2)ccc1O	4.9%	2.7%	0.1%	-100.0*
C=C1C2c3ccccc3C(CC2(C)O[Si](C)(C)C)N1C(=O)OC (centres undefined)	-2.3%	3.4%[11.4 µM]	3.1%[13.5 µM]	.
CC(C)(C)C1=Nn2c(nnc2-c2n[nH]c3c2CCC3)SC1	15.8µM*	-29.2%	?	?
COc1ccc(CNc2ccnc(-c3ccccc3CN(C)C)n2)c(OC)c1	.	.	0.3%	.
CCc1ccc(C=NC23CN4CN(CN(C4)C2)C3)s1	-10.7%	8.6%	7.94µM*	-21.5
CNC(=S)N1CCN(c2nc3ccccc3s2)CC1	.	0.6%	-4.4%	.
Cc1c(C(=O)NC(=S)Nc2ccc(NC(=O)c3cccs3)cc2)oc2ccccc12	2.82µM*	5.5%	1.26µM*	?
CCC(/C=C1\Sc2ccc(OC)cc2N1CCO)=C\c1sc2ccc(OC)cc2[n+]1CCO	1.0%	2.1%	?	-12.2
CC(=O)NS(=O)(=O)c1ccc(NC(=S)NC(=O)C(C)C)cc1	-0.4%	5.0%	3.8%	-8.3
SMILES	HPGD block	KDM4E inh	ALDH1A1 block	PNC inhibitor
OCC#CCSc1nnc(-c2ccccc2Br)o1	-19.3%	5.8%	20µM*	7.0
COc1cc(C2Nc3c(F)cccc3C3C=CCC32)cc(Br)c1OC (centres undefined)	.	?	25.1µM*	.
CN(c1ccccc1C(=O)Nc1ccccc1C(=O)NCc1ccco1)S(C)(=O)=O	-11.8%	3.3%	-2.3%	-116.6*
CCCCN(CC)C(=O)c1cccc(Cl)c1	?	3.6%	?	-7.2
Cc1nn(CCC(=O)NNC(=S)Nc2ccc(Cl)cc2)c(C)c1[N+](=O)[O-]	-20.0%	1.0%	22.4µM*	115.5
CCC/C=C(\CCC)C(NS(C)(=O)=O)c1ccccc1 (centres undefined)	-2.3%	3.1%	-3.8%	.
S=C(NCCOCCOCCNC(=S)Nc1ccccc1)Nc1ccccc1	.	-29.5%	12.6µM*	.
CCCN1C[C@H](CSC)C[C@H]2c3cccc4[nH]cc(c34)C[C@@H]21	0.2%	-3.3%[25.5 µM]	-1.8%[20.9 µM]	.
O=C(OCc1nnc(-c2ccccc2)o1)c1cccnc1Cl	.	-3.5%	-0.5%	.
CSc1ccccc1NC(=O)CN(C)CC(=O)NCc1ccccc1	.	4.1%	0.199µM*	.
CC(=O)N1CCCc2cc(S(=O)(=O)N(C)Cc3ccccc3)ccc21	31.6µM*	3.2%	?	4.7
Cc1ccc(C)c(NC(=S)c2ccccn2)c1	28.2µM*	-3.6%	?	21.3
c1ccc(-c2n[nH]c3c2oc2ccccc23)cc1	-23.3%	.	-4.1%	.
N#Cc1ccccc1NC(=O)Nc1cccc(Cl)c1	-5.4%	?	?	?
CC(=O)Nc1ccc(NC(=O)C(C)Oc2ccc(Cl)cc2Cl)cc1 (centres undefined)	.	12.5%	5.2%	.
OCC#CCSc1nnc(-c2ccc(Br)cc2)o1	-0.6%	2.6%	11.6%	-14.3
CC(C(=O)Nc1sc2c(c1C(=O)NCc1ccco1)CCCC2)N1C(=O)c2ccccc2C1=O (centres undefined)	-9.4%	-0.4%	-5.1%	20.3
Cc1nc(N2CCC(C)CC2)c2oc3ccccc3c2n1	-7.9%	-2.4%	?	4.3
C[C@H](CC(=O)O)C(C(=O)O)C(=O)O	0.3%	.	-2.9%[13.5 µM]	.
CC(=O)N/C(=C/c1ccc(OS(=O)(=O)c2ccc(C)cc2)cc1)C(=O)NCCO	-21.6%	3.7%	-9.1%	-2.7
C/C(CCC(=O)OC[C@@H]1O[C@H](C#Cc2ccccc2)C=C[C@@H]1Oc1ccc(C)cc1)=N/OC[C@@H](C)[C@H](OCc1ccccc1)C(C)C	.	.	-0.8%[13.5 µM]	.
CC(C)CC(c1nnnn1C1CCCC1)N1CCN(C(=O)c2ccco2)CC1 (centres undefined)	-6.0%	-1.9%	8.91µM*	0.6
O=c1c2ccccc2c(-c2ccccc2)nn1-c1ccc(Cl)c(Cl)c1	-11.8%	?	?	-9.0
NCCn1oc(=O)[nH]c1=O	.	.	4.8%	.
O=C1CC(Nc2ccccc2)C(=O)N1CCc1ccccc1 (centres undefined)	1.9%	-2.9%	3.3%	52.3
SMILES	HPGD block	KDM4E inh	ALDH1A1 block	PNC inhibitor
CCC(C)NS(=O)(=O)c1ccc(-c2csnn2)s1 (centres undefined)	?	1.6%	1.5%	14.9
O=CC1=C(N2CCOCC2)/C(=C/c2ccc(Cl)cc2)CC1	.	?	11.2µM*	.
CC(C)c1cc(N2CCC(=O)NC2=O)cc(C(=O)O)c1O	?	?	?	-113.8*
CCn1c(SCC(=O)N2CCN(c3ccc(F)cc3)CC2)nc2ccccc2c1=O	-17.7%	6.7%	25.1µM*	-15.1
Nc1nnc(CSCc2cccc(Br)c2)s1	.	-1.3%	12.7%	.
CC(C)CNC(=S)NC(=O)c1ccccc1Cl	-7.6%	4.2%	-5.6%	-134.0*
